For 13 compounds, activity change, negative = inhibition and max response results are on record in PubChem BioAssay (NCATS).

This test can be described thus: qHTS Assay for Lipid Storage Modulators (AID 1519). For activity change, negative = inhibition: % is set by controls: 0 for no effect and ±100 for the full control effect. As to conditions: Drosophila S3 cells, BODIPY lipid droplet/cell ratio, laser cytometry, cells loaded with oleic acid. The text has this: NIH Molecular Libraries Probe Production Centers Network [MLPCN]
NIH Chemical Genomics Center [NCGC]
Assay Submitter (PI): Beller, Mathias; Max-Planck-Institut fur Biophysikalische Chemie
NCGC Assay Overview: Storing lipids as a reservoir for energy or the anabolism of elementary metabolites is a common feature of probably all cells and is conserved from bacteria to humans. The universal cellular lipid storage organelle is the so-called lipid storage droplet (LD). Although ubiquitous, LDs share a simple structure composed of a hydrophobic core that harbors the storage lipids, which is shielded by a droplet-specific phospholipid monolayer to which proteins are attached. The current model of LD biogenesis involves an incorporation of the lipid core into the membrane leaflets of the endoplasmic reticulum (ER) followed by a subsequent budding-like maturation of a LD, which ultimately pinches off. Once released, LD volume can increase by localized lipogenesis or fusion of existing droplets. Storage lipids are re-mobilized enzymatically by lipase activity. Lipase regulation in the adipocyte is heavily studied and involves multiple components including catecholamine signaling, the LD-associated proteins Perilipin and comparative gene identification-58 (CGI-58) and at least two lipases named hormone sensitive lipase (HSL) and adipocyte triglyceride lipase (ATGL). LD regulation outside of the adipocyte is poorly understood and only few components are known. However, there is an urgent need to learn more about ectopic fat depots as mislocalized storage of lipids, for example in the liver or muscle, is an eminent health problem associated with insulin resistance or the metabolic syndrome. We developed a laser-scanning cytometer assay to enable 1,536-well screening and combined the results of the small molecules screen with an RNAi database based on lipid storage.
NCGC Assay Protocol Summary:
We dispensed 4 uL of cells at 1.25 x 10^6 cells/mL into LoBase Aurora COC 1,536-well plates (black walled, clear bottom) with a bottle-valve solenoid-based dispenser (Aurora) to obtain 5,000 cells/well. Triacsin C (Sigma-Aldrich T-4540), an inhibitor of long-chain fatty acyl CoA synthetase that blocks synthesis of triglycerides, was used as a positive control for lipid under-storage. A total of 23 nL of compound solution of different concentrations were transferred to the assay plates using a Kalypsys pin tool equipped with a 1,536-pin array containing 10-nL slotted pins (FP1S10, 0.457-mm diameter, 50.8 mm long; V&P Scientific). One microliter of oleic acid (400 uM) was added, and the plate was lidded with stainless steel rubber gasket lined lids containing pinholes. […] Fluorescence was detected by excitation of the fluorophores with a 488-nm laser on an Acumen Explorer (TTP Lab Tech). The total intensity in channel 1 (500-530 nm) reflected lipid droplet accumulation. […] The ratio of the total intensity in PMT channel 1 over total intensity of channel 3 was also calculated. Percent activity was computed relative to an internal control (100% inhibited lipid droplet deposition due to the presence of 20 uM Triacsin C), which was added to 32 wells/plate.
On the technique in general: qHTS replaces the single test concentration by a dilution series.

Setting [1] is: measured here: cell count channel max response.
Setting [2] is: measured here: lipid channel max response.

Several values for one entry are separate records, joined by “and”; a condition that tells them apart may be missing. Equal values may be shown once. Results filed as inconclusive are left out. Activity calls are given as the source filed them. Calls come from the whole dose curve.

Take `C=CCN1CC[C@]23c4c5ccc(O)c4O[C@@H]2C(=O)CC[C@]3(O)[C@H]1C5`: the activity change, negative = inhibition by setting is: (at 25.7 µM (top of the series)) -1.11% (inactive); (at 57.5 µM (top of the series)) 5.83% (inactive). In addition, the max response is, setting by setting: under setting [1], 1.84% and 18.9%; under setting [2], 3.55% and 28.2%.

With `NC[C@@H](CC(=O)O)c1ccc(Cl)cc1`, the activity change, negative = inhibition (at 25.7 µM (top of the series)) was 0.101% (inactive). Moreover, the max response under setting [1] is 11.7% and the max response under setting [2] came to 10.6%.

Turning to `CC(=O)O[C@@H]1CN2CCC1CC2`, for the setting “at 57.5 µM (top of the series)”, the activity change, negative = inhibition is 2.83% (inactive). Further, the max response reads like this: under setting [1], -10.5%; under setting [2], -8.98%.

For `CC[C@]1(C2=NCCN2)Cc2ccccc2O1`, under “at 57.5 µM (top of the series)”, the activity change, negative = inhibition is 2.09% (inactive). The max response reads like this: under setting [1], 4.62%; under setting [2], 7.07%.

Turning to `C[C@H](N)Cc1c[nH]c2ccc(O)cc12`, the activity change, negative = inhibition (at 57.5 µM (top of the series)) is 0.648% (inactive). In addition, the max response was 20.6% under setting [1] and 23.2% under setting [2].

As for `C=C(C)[C@H]1CN[C@H](C(=O)O)[C@@H]1CC(=O)O`, for the setting “at 57.5 µM (top of the series)”, the activity change, negative = inhibition is 2.85% (inactive). Further, the max response under setting [1] is -5.55% and the max response under setting [2] was -4.1%.

Consider `CC[N+](CC)(CCCNC1=CC(=O)C(NCCC[N+](CC)(CC)Cc2ccccc2)=CC1=O)Cc1ccccc1`, for which the activity change, negative = inhibition (at 57.5 µM (top of the series)) is 3.42% (inactive). Moreover, the max response reads like this: under setting [1], -5.38%; under setting [2], -3.95%.

Take `N[C@H](Cc1o[nH]c(=O)c1Cl)C(=O)O`: under “at 57.5 µM (top of the series)”, the activity change, negative = inhibition is -0.357% (inactive). Moreover, the max response is, setting by setting: under setting [1], 4.55%; under setting [2], 4.87%.

Turning to `C=CCSSCC=C`, the activity change, negative = inhibition (at 57.5 µM (top of the series)) was 11.8% (inactive). Also, the max response by setting is: under setting [1], 5.28%; under setting [2], 18.2%.

Turning to `CN1CC(CO)=C[C@H]2c3cccc4[nH]cc(c34)C[C@H]21`, the activity change, negative = inhibition (at 57.5 µM (top of the series)) is 6.54% (inactive). In addition, the max response runs as follows: under setting [1], 8.91%; under setting [2], 13%.

Consider `C[C@@]12CCC(OS(=O)(=O)O)C[C@@H]1CCC1C2CC[C@]2(C)C(=O)CCC12` (stereo not given in full), for which the activity change, negative = inhibition (at 57.5 µM (top of the series)) is 7.66% (inactive). Also, the max response was found to be 17.5% under setting [1] and 28% under setting [2].

`C=CCN1CCC2(C)c3cc(O)ccc3CC1C2C` (stereo not given): under “at 57.5 µM (top of the series)”, the activity change, negative = inhibition was -2.86% (inactive). Further, the max response by setting is: under setting [1], 24.1%; under setting [2], 21.8%.

In the case of `CP(=O)(O)CCCN`, the activity change, negative = inhibition (at 57.5 µM (top of the series)) is -0.195% (inactive). Moreover, the max response by setting is: under setting [1], 3.46%; under setting [2], 4.47%.
